Data: PubChem BioAssay AID1851 (National Center for Advancing Translational Sciences (NCATS), 2009)
“And” between values parts separate entries of the source, which are not always exact repeats. Equal values may be shown once. The whole screen tested about 16,000 compounds, of which about 2,600 (16%) were called active. About 20% were inconclusive and are not listed. The call rests on the fitted dose curve; in most records, active means well fitted curve in the direction sought with a large enough effect; inconclusive means small, poorly fitted or top-dose-only effect, or effect the other way; inactive means no such curve, though single readings can be large or run the other way. The list is a sample of the results. Square brackets hold non-standard residues; d marks the D form. Peptide text beside a SMILES is read from it.

biological target: Cytochrome P450 2D6 (Homo sapiens) (UniProt P10635); assay: Cytochrome panel assay with activity outcomes; conditions: recombinant CYP, pro-luciferin dealkylation, luminescence, p450-cyp2d6; series mostly up to 57.1 µM
On the % scale 0 is the no-effect control and ±100 the full control effect.

Chain of Cytochrome P450 2D6 (Homo sapiens) (P10635 whole entry, looked up): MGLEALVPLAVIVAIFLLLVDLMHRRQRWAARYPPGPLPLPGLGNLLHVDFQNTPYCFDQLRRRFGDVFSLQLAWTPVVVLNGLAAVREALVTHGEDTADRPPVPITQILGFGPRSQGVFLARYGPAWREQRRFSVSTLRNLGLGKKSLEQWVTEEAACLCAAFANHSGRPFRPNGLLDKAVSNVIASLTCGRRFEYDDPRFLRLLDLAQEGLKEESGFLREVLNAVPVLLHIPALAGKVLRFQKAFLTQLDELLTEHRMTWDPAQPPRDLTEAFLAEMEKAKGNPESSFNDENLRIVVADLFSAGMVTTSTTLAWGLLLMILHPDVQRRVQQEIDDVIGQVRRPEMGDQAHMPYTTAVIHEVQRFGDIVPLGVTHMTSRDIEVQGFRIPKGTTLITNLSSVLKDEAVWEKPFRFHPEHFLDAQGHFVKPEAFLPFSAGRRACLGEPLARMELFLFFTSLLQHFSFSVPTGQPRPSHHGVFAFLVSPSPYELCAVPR

activity, negative = inhibition, inactive:
CC[C@@H]1OC(=O)[C@H](C)[C@H](O[C@@H]2C[C@](C)(OC)[C@H](O)[C@H](C)O2)[C@H](C)[C@H](O[C@@H]2O[C@@H](C)C[C@@H](N(C)C)[C@@H]2O)[C@](C)(O)C[C@H](C)[C@@H]2N[C@H](COCCOC)O[C@H]([C@@H]2C)[C@]1(C)O 8.43% [at 25.6 µM], O=C1C[C@@H](O)[C@@H](O)[C@H]2[C@@H]3C(=O)N(C4CCCCC4)C(=O)[C@@H]3CC[C@H]12 9.04% [at 11.4 µM] and 6.81% [at 11.4 µM] and 7.19% [at 11.4 µM], O=C(O)C12CC3(C(=O)O)CC(C(=O)O)(CC(C(=O)O)(C1)C3=O)C2=O -4.61% [at 11.4 µM], O=C(O)[C@H](Cc1ccc(O)c([N+](=O)[O-])c1)N1C(=O)c2ccccc2C1=O 6.61% [at 11.4 µM], O=C(O)C[C@H](S)C(=O)O -2.12% [at 11.4 µM], O=C(O)/C(Cc1ccc([N+](=O)[O-])cc1)=N/O 6.05% [at 11.4 µM], O=P(O)(CCP(=O)(O)c1ccccc1)c1ccccc1 0.684% [at 11.4 µM], CN(C)CCCNc1ncnc2nc[nH]c12 1.66% [at 11.4 µM], NC(=O)N1c2ccccc2C=Cc2ccccc21 1.87% [at 25.6 µM], O=C(O)CNc1ccc(C(=O)O)cc1 8.05% [at 11.4 µM], C[C@@H](C(=O)O)c1ccc(C(=O)c2cccs2)cc1 -5.01% [at 25.6 µM], Oc1ccc(Cn2c(-c3ccc(O)cc3)nc3ccccc32)cc1 1.43% [at 11.4 µM], CC(=O)[C@H](C(=N)C#N)C(=O)Nc1ccccc1 5.49% [at 11.4 µM], N[C@H](CO)C(=O)NCC(=O)O (H-[dS]-Gly-OH) -2.94% [at 11.4 µM], O=c1ccnc(SCc2ccc(Cl)cc2)[nH]1 6.62% [at 11.4 µM], O=c1n(-c2ccccc2)c(=O)n2n1CC[C@H]1/C(=N\OC[C@@H](O)COCc3ccco3)[C@H]3O[C@@H]3[C@@H](O)[C@@H]12 0.6% [at 11.4 µM] and 20% [at 11.4 µM]

AC50, inactive:
CCOc1ccc(C(Nc2ccc(C)cc2)P2(=O)OCC(C)(C)CO2)cc1 (stereo not drawn), CNC(=S)N1N=C(c2ccc(OC)cc2)CC1c1ccc(N(C)C)cc1 (stereo not drawn), COc1cccc(Cn2c(=O)c(-c3cccs3)nc3cnc(N4CCN(C)CC4)nc32)c1, COc1cccc(Sc2cc(N3CCOCC3)nc(-c3ccccc3)n2)c1, CCN1CCN(CCC(=O)Nc2cccc(OC)c2)CC1, O=C(O)c1cc2cc(Cl)ccc2oc1=O, COc1ccccc1S(=O)(=O)Nc1ccc(-c2nnc3n2CCCCC3)cc1, Nc1c(N=Nc2cccc(Cl)c2)c(=O)[nH]n1-c1ccccc1, CC1=C(C(N)=O)C(c2cccs2)n2nc(-c3cccc(Cl)c3)nc2N1 (stereo not drawn), COc1ccc(-c2cc(C(F)(F)F)n3nc(C(=O)NCc4ccco4)c(Cl)c3n2)cc1, O=C(c1ccncc1)N1CCC[C@@]2(CCN(c3ccccc3)C2)C1, COc1ccc2c(c1)c(CC(=O)O)c(C)n2C(=O)c1ccc(Cl)cc1, C[C@@H]1[C@H]2CC[C@@H]3[C@@H]4CC=C5C[C@@H](N(C)C)CC[C@]5(C)[C@@H]4CC[C@@]32CN1C, Cc1ccc(COc2coc(CO)cc2=O)cc1, CS(=O)(=O)Nc1cccc(-c2ccc3ncnc(NC4CC4)c3c2)c1, Cc1cc(NC(=O)CSc2nc3ccsc3c(=O)n2CCCCC(=O)O)no1, O=C(O)c1ccc(CSc2nc3ccccc3o2)cc1, Cc1ccc(NC(=O)c2cc(N3C(=O)C4CC=CCC4C3=O)ccc2N2CCOCC2)cc1Cl (stereo not drawn), Cc1cc(C)n(-c2nc3ccccc3c(=O)n2OCc2ccc(Cl)cc2)n1, C=C(NC(=O)C(=C)NC(=O)c1csc(C2=N[C@@H]3c4csc(n4)[C@@H]4NC(=O)c5csc(n5)[C@@H]([C@](C)(O)[C@H](C)O)NC(=O)[C@@H]5CSC(=N5)/C(=C/C)NC(=O)[C@@H]([C@H](C)O)NC(=O)c5csc(n5)[C@]3(CC2)NC(=O)[C@@H](C)NC(=O)C(=C)NC(=O)[C@@H](C)NC(=O)[C@@H]([C@@H](C)CC)N[C@H]2C=Cc3c([C@H](C)O)cc(nc3[C@@H]2O)C(=O)O[C@H]4C)n1)C(N)=O, CCOC(=O)CN(C(=O)CCC(=O)Nc1cc(C)on1)C(C(=O)NC1CCCC1)c1cccnc1 (stereo not drawn), Cc1ccc(S(=O)(=O)c2c(C)nn(C(C)(C)C)c2OC(=O)c2cccs2)cc1, CCCCNC(=O)CN1C(=O)NC2(CCCc3ccccc32)C1=O (stereo not drawn), CCOC(=O)c1cc(-c2ccccc2)sc1NC(=S)Nc1cc(C)ccn1, COCCn1c(=O)c(-c2cn(C)c3ccccc23)nc2cnc(Oc3cccc(Cl)c3)nc21, COc1ccc(NC(=O)CN2c3cccc4cccc(c34)S2(=O)=O)cc1, COc1ccc(/C=N/NC(=S)NC2CCS(=O)(=O)C2)cc1OC (stereo not drawn), CCNc1ncc2nc(-c3ccc(Cl)cc3)c(=O)n(Cc3cccc(OC)c3)c2n1, CCO/C(C)=N/n1c2nc3ccccc3nc2c2c(=O)n(CC(C)C)c(C)nc21, Cc1cc(=O)[nH]c(-n2[nH]c(C)cc2=O)n1, CCOC(=O)c1[nH]c2cc(OC)c(OC)cc2c1NC(=O)c1nonc1C, CN1CCN(c2ccnc(-c3cccc(NS(C)(=O)=O)c3)n2)CC1, COCCn1c(=O)c(-c2ccccc2)nc2cnc(OC)nc21, CN1C(=O)/C(=C\c2ccccc2)Sc2ccc(C(=O)N3CCN(c4ccccn4)CC3)cc21, COC(=O)N1CCC[C@@]2(CCN(C(=O)Nc3cccc(C#N)c3)C2)C1, C=CC[C@H](N)C(=O)O, Cc1cccc(Nc2ccccc2C(=O)OCC(=O)NCc2ccco2)c1C, CC(C)(C)c1nc(SCC(=O)Nc2ccc3c(c2)OCCO3)c2ccccc2n1, Cc1ccc(C(=O)NC2CCCCC2)cc1, Cc1nn(C)c(Cl)c1NC(=O)OCc1ccc(F)cc1, Cc1cc(C)cc(Oc2coc3cc(OC(=O)c4cccs4)ccc3c2=O)c1, Cc1ccccc1-c1nc(N2CCOCC2)c2ccccc2n1, O=C1c2cccnc2C(O)N1C1CCCCC1 (stereo not drawn), COc1ccc(/C=C2\N=C(SC)N(C)C2=O)cc1, CCCCOC(=O)CCc1c(C)[nH]c(=O)c(C#N)c1C, COc1ccc(NC(=O)/C(=C\c2cc(OC)c(OC)cc2[N+](=O)[O-])NC(=O)c2ccccc2)cc1, COC(=O)[C@@]1(Cc2ccc(F)cc2)[C@@H]2C(=CC(=O)[C@H]2CC(=O)C(=O)N(C)C)CN1C(=O)c1ccccc1, O=C(c1cc(-c2cccs2)on1)N1CCN(c2ccc(F)cc2)CC1, CC1=CC(=O)C=CC1(C)C(Cl)(Cl)Cl (stereo not drawn), Cc1c(C(c2cccc([N+](=O)[O-])c2O)c2c(C)n(C)n(-c3ccccc3)c2=O)c(=O)n(-c2ccccc2)n1C, C#C[C@]1(O)CC[C@@H]2[C@H]3CCC4=CCCC[C@@H]4[C@@H]3CC[C@@]21C

AC50, active:
Cc1ccc(C)c(NC(=S)N(CCc2nc3cc(C)c(C)cc3[nH]2)Cc2cccnc2)c1 1 µM, CC(C)CN1CCC2(CC1)CCN(C(=O)c1cccc(F)c1)CC2 5.01 µM, CC(C)=CCC1=C(OCC(=O)O)C(=O)c2ccccc2C1=O 3.16 µM, FC(F)(F)c1ccccc1-c1cncnc1NCCc1cnc[nH]1 12.6 µM, Cn1c(-c2ccc3c(c2)OCO3)cnc1NCc1ccccc1 0.794 µM, O=c1oc2c(CN3CCOCC3)c(O)ccc2c2ccccc12 2 µM, CS(=O)(=O)Nc1cccc(-c2nc(NCc3ccccc3)c3ccccc3n2)c1 20 µM, c1cncc(CNc2nc(-c3ccoc3)nc3ccccc23)c1 5.01 µM, CCNc1ncc2nc(CCc3ccccc3)c(=O)n(-c3ccccc3)c2n1 0.1 µM, c1ccc(-c2nc(CSc3n[nH]c(-c4cccs4)n3)cs2)cc1 1.12 µM, NNC(=O)CNC(c1ccccc1)c1cc(Br)ccc1NC(=O)c1ccccc1Br (stereo not drawn) 7.94 µM, Cc1nn(S(=O)(=O)c2cccs2)c(C)c1Sc1ccc([N+](=O)[O-])cc1 2.24 µM, c1ccc(CCSc2nccn2-c2ccccc2)cc1 1.41 µM, CN(C)CCCN1c2ccccc2C(C)(C)c2ccccc21 3.98 µM, O=C(CCCCCn1c(=O)[nH]c2ccsc2c1=O)NCc1ccc2c(c1)OCO2 17.8 µM, CC1CCCN(CC(O)COCC2COc3ccccc3O2)C1 (stereo not drawn) 2.51 µM
